In the library only some 0.54% were active in any assay of this set; here they are far more common.
AT treatment: potential ataxia-telangiectasia treatments restoring KAP-1 phosphorylation; F2112 A-T fibroblasts, KAP-1 phosphorylation AlphaLISA; neocarzinostatin DNA damage 30 min before lysis; Potency, µM (series often up to 57.5 µM), for inactives: at the highest dose activation, usual class: activators; 320,000 tested, 0.19% active; AID 485349; note: potency is the fitted concentration of half-maximal effect; % of control where 0% means no effect; nearly all actives have a fitted effect of over 45% in size
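ATM-like activity read as KAP-1 phosphorylation via AlphaLISA donor/acceptor antibody pairs after lysis and 6 hr at 25C. Cells were ATM-null patient fibroblasts (F2112, hTERT), dosed 60 min, then exposed to the DSB inducer NCS for 30 min.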
TRPML1 agonist: human mucolipin-1 channel agonism | 410,000 tested, 0.12% active | TRPML1-expressing cells, Ca2+ dye fluorescence, FDSS | Q9GZU1 | AID 624414 | activation, % (concentration not given with the values); in the data active = activation above about 50%; inconclusive = mostly about 30% to 49%; note: 0% is about no effect
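Agonist activity was taken from a 110 s kinetic Ca2+ dye read on the FDSS after pinning compounds onto TRPML1-DL cells. The cells were seeded at 1,500/well with Tet inducer, incubated about 16 h, then dye-loaded at room temperature.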
Vif-APOBEC3G blk: Vif-A3G binding inhibition; Q9HC16; HeLa A3G-eYFP + Vif (tagged APOBEC3G with the HIV-1 protein that degrades it), YFP fluorescence, overnight; Potency, µM (titrated, usually from 46.1 µM), for the others: at the top dose activity, negative = active, hits mostly inhibitors; 410,000 tested, 0.076% active; note: potency is the fitted concentration of half-maximal effect; % is set by controls: 0 for no effect and ±100 for the full control effect; nearly all actives have a fitted effect of over 60% in size
Target sequence (Q9HC16 whole entry, looked up): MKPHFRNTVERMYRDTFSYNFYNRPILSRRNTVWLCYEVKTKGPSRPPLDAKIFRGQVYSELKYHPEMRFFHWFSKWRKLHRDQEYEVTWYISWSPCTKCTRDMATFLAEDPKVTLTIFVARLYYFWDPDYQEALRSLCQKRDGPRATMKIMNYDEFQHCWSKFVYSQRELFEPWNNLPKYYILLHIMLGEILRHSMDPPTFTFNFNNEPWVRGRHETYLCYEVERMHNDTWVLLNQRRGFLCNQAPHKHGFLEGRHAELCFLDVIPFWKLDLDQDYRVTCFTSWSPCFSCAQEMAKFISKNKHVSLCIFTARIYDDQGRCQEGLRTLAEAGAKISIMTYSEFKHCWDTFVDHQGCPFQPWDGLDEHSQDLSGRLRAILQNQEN
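HeLa cells stably expressing Vif and C-terminally eYFP-tagged A3G, seeded overnight at 37 deg C, then exposed to compound by pintool overnight at 37 deg C. Rise in yellow fluorescence (Ex 488/Em 500-530, Acumen) marks blocked Vif-driven A3G degradation.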
Vif-APOBEC3F blk: blocks the Vif interaction with APOBEC3F; HeLa A3F-eYFP + Vif (tagged APOBEC3F with the HIV-1 protein that degrades it), YFP fluorescence increase; Potency, µM (highest dose often 46.1 µM), for inactives: at the highest dose activity, negative = active; 390,000 tested, 0.2% active; note: potency is the fitted concentration of half-maximal effect; % of control where 0% means no effect; nearly all actives have a fitted effect of over 65% in size
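HeLa cells stably expressing A3F-eYFP plus Vif, plated and incubated overnight at 37 deg C, then exposed to compounds overnight at 37 deg C. Blocked degradation read as raised yellow fluorescence (Ex 488/Em 500-530).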
TRPML1 blocker: blocks the human TRPML1 channel | Q9GZU1 | TRPML1-inducible cells, Ca2+ dye fluorescence, FDSS; active compounds read low; inhibition of EC80 agonist-evoked calcium signal | activity change, negative = inhibition, % (test concentration not listed) | 390,000 tested, 0.02% active | AID 624415; in the data active = activity change below about -50%; inconclusive = between about -30% and that limit;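 note: stimulus is agonist 54-4 at its EC80 concentration; % is set by controls: 0 for no effect and ±100 for the full control effect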
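TRPML1-DL cells, Tet-induced overnight (~16 h, 37 °C) at 1,500 cells/well, were loaded with Ca8 no-wash dye plus quencher for 45-90 min at room temperature. Compounds were pinned during FDSS kinetic reading; agonist 54-4 at EC80 (4 uM final) then added.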
* hit, by the source's call; i = inactive; u = inconclusive; x = no result shown; ! = not confirmed by another sample. Unless noted, calls come from the whole dose curve; as a rule, active = well fitted curve in the direction sought with a large enough effect; inconclusive = small, poorly fitted or top-dose-only effect, or another doubt; inactive = no such curve, though single readings can be large; an effect the other way counts as inactive or inconclusive.

SMILES	AT treatment	TRPML1 agonist	Vif-APOBEC3G blk	Vif-APOBEC3F blk	TRPML1 blocker
COc1ccc(OC)c(C(c2nnnn2CCc2ccccc2)N2CCN(c3ccccc3)CC2)c1 (configuration not stated)	4.7%	50.8*	0.2%	5.4%	-11.2
Cc1cccc(N2CCN(C(=O)CCNS(=O)(=O)c3ccc4c(c3)CCN4C(=O)C3CC3)CC2C)c1 (configuration not stated)	x	2.2	-0.9%	9.6%	-8.2
COC(=O)c1ccc(CSc2cc(C)c3ccccc3n2)o1	31.6µM*	4.0	-1.0%	0.9%	2.2
Cc1noc(/C=C/N(C)C)c1S(=O)(=O)N(C)CC(=O)N1CCc2ccccc21	7.1%	0.0	0.5%	0.0%	10.4
COc1ccc(OC)c(/C=C/c2nc3ccccc3nc2C)c1	x	1.6	-22.6%	x	x
N#C/C(=C/c1ccc(N2CCOCC2)o1)C(=O)NC1CCCCC1	-3.8%	u	11.2µM*	22.4µM*	1.0
CC(O)CN(CC(C)O)c1ccc2c(c1)Cc1cc([N+](=O)[O-])ccc1-2 (configuration not stated)	x	82.5*	u	u	6.2
CCOc1cc(N(CC)CC)ccc1/C=C(/C#N)c1nc2ccccc2[nH]1	-11.2%	25.0	u	3.55µM*	13.1
Cc1nc(SCC(=O)Nc2cc(C(N)=O)cc(C(N)=O)c2)c2c(C)c(C)sc2n1	35.5µM*	0.4	1.9%	-26.9%	-0.9
O=C(CNc1n[nH]c(=O)[nH]c1=O)N/N=C/C1CC=CCC1 (configuration not stated)	31.6µM*	-0.8	-0.5%	-13.4%	-10.8
CCOC(=O)Cn1c(=O)c(-c2cc(Br)ccc2N)nc2ccccc21	-7.9%	-0.2	-23.1%	11.2µM*	10.0
O=C(NC1CCCC1)c1cccc2c1C(=O)c1ccc(/C=C/c3ccccc3)cc1S2(=O)=O	-3.0%	-0.5	-1.1%	u	-0.9
CCOc1ccccc1NC(=O)N1CCc2c(sc(C)c2CC)C1c1ccccc1 (configuration not stated)	x	6.4	1.1%	0.5%	-2.3
O=C1CCCc2[nH]c(=O)c(C(=O)NCc3ccccc3)cc21	x	0.9	1.5%	x	x
COc1ccc(Cl)cc1-n1cc(-c2ccccc2)nc1SCC(=O)Nc1ccc(C)cc1	x	0.6	2.5%	2.9%	24.1
COc1cc(/C=C(\C#N)c2nc3ccccc3[nH]2)ccc1OCc1ccccc1F	x	0.9	u	22.4µM*	-20.3
N#C/C(=C\c1ccc(N2CCOCC2)o1)c1ccccc1	u	4.8	u	u	8.0
Nc1ccc(-c2c3ccc(=O)cc-3oc3cc(O)ccc23)cc1C(=O)O	-10.5%	65.2*	8.9%	3.0%	-10.5
NN=C1c2ccccc2C(=O)C1C(=O)C(c1ccccc1)c1ccccc1 (configuration not stated)	x	23.0	11.2µM*	i	-6.2
COc1ccc(C(=O)c2sc(Nc3cccc(OC)c3)c(C(=O)Nc3cccc(C)c3C)c2N)cc1	-3.9%	60.7*	-5.1%	u	-19.8
Cc1cc(/C=C(\C#N)c2nc3ccccc3[nH]2)c(C)n1C	-0.4%	1.9	-18.1%	-11.1%	-10.1
CC(C)c1ccc(NC(=O)CSC(C)c2nc3ccccc3c(=O)[nH]2)cc1 (configuration not stated)	3.98µM*	0.4	-3.9%	-22.7%	-1.2
C(=C\c1nccc2c1[nH]c1ccccc12)/c1ccccc1	22.4µM*	-0.7	u	u	-4.8
Cc1cc(C=O)cc(C)c1[N+](=O)[O-]	x	-0.5	0.6%	x	x
COC(=O)Cc1c(C)c2cc3c(c(C)c2oc1=O)OCN(CCc1ccc(OC)cc1)C3	x	-0.3	-1.7%	2.5%	-2.6
CN(C)c1ccc(/C=C/c2ccnc3ccc(Br)cc23)cc1	x	54.5*	u	x	x
Cc1ccc(CNC(=O)C2CC(c3cccc(F)c3)=NO2)cc1 (configuration not stated)	25.1µM*	-0.7	-9.3%	1.3%	-12.8
CCOC(=O)c1c(NC(=O)CN(CC)CC)sc2c1CCC2	22.4µM*	1.8	1.8%	-5.7%	-4.0
Cc1cccc(-n2c(=O)c3c(c4cc(C)ccc4n3C)n(CC(=O)Nc3ccc(C)cc3C)c2=O)c1	x	2.3	-0.9%	-10.6%	-2.2
COC(=O)c1c(C)oc2ccc(N(C(=O)c3ccncc3)S(=O)(=O)c3c(C)cc(C)cc3C)cc12	x	-0.7	9.6%	1.8%	51.9

Source: PubChem BioAssay
